# Several values for one entry are separate records, joined by “and”; a condition that tells them apart may be missing. Equal entries are not always repeated. Results filed as inconclusive are left out. Activity calls are given as the source filed them. How the source made its calls, unless noted: active means hit-call score of the fitted dose curve at least 0.9, where 1 is the maximum; inactive means score below 0.9.
# Experiment: ACEA_ER_80hr: ACEA Biosciences xCELLigence Real-Time Cell Analysis on Estrogen Receptor Agonism for Proliferation (AID 2282667; active means hit-call score of the fitted dose curve at least 0.9, where 1 is the maximum)
# Conditions: T47D proliferation, impedance (xCELLigence), 80 h
# Method in brief: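 Cell-growth kinetics were measured by impedance in T47D cells treated continuously with compound (top 100 uM final, 1:4 steps, 8 points). Activity at 80 h was scored as signal gain over the DMSO baseline.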
Structure (SMILES),AC50,outcome
C=CCOCC(O)CO (stereo unspecified),0.0285 µM (active),–
C[C@H](CCC(=O)O)[C@H]1CC[C@H]2[C@@H]3CC[C@@H]4C[C@H](O)CC[C@]4(C)[C@H]3CC[C@]12C,–,inactive
ClCCOCCOCCCl,–,inactive
CC(=O)c1cccnc1,–,inactive
C=CC(C)CCCC(C)(C)O (stereo unspecified),–,inactive
COc1ccc2[nH]cc(CCNC(C)=O)c2c1,–,inactive
CC(C)CCOC(=O)CC(C)C,–,inactive
CCCC[N+](C)(CCCC)CCCC,–,inactive
CCC(C)(C)c1cc(O)c(C(C)(C)CC)cc1O,–,inactive
CC(C)=CCCC(C)=CC(=O)O,–,inactive
CN(C)C,–,inactive
CC(C)(CO)CO,–,inactive
CC(=O)C1C(=O)C=C(C)OC1=O (stereo unspecified),–,inactive
CC1(C)CC(N)CC(C)(CN)C1 (stereo unspecified),–,inactive
CCCc1ccc(O)cc1,50 µM (active),–
CC/C=C\CCCCCCCCCCOC(C)=O,–,inactive
CCOC(=O)C(=O)OCC,–,inactive

Structure (SMILES),AC50,outcome
NC(N)=NC(N)=NCCc1ccccc1,–,inactive
CCCCCCCOC(C)=O,–,inactive
CCOC(=O)CC(C)C,–,inactive
CCCCCCCCCCCCOCCOS(=O)(=O)O,1.98 µM (active),–
CC1=CC[C@@H]2C[C@H]1C2(C)C,–,inactive
CN(C)CCCNCCCN(C)C,–,inactive
[Na+],–,inactive
CCCCCCCCCCCCS,–,inactive
CC(C)(C)c1cccc(O)c1,–,inactive
C[Si]1(C)N[Si](C)(C)N[Si](C)(C)N1,–,inactive
CCC(CC)CO,–,inactive
[O-]/[N+](=N\O)c1ccccc1,–,inactive
C=CCCCCCCCCC(=O)OCC,–,inactive
NS(=O)(=O)c1cc(C(=O)O)c(NCc2ccco2)cc1Cl,–,inactive
CCC(C)(C)C1CCC(OC)CC1 (stereo unspecified),–,inactive
C=C(C)C(=O)OCCC(C)OC(=O)C(=C)C (stereo unspecified),–,inactive

# Experiment: APR_HepG2_CellCycleArrest_24hr: Apredica 24-hour HepG2 Assay for Cell Cycle Arrest (AID 2282905);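 further: cell cycle arrest scored as ratio of 2N to 4N nuclear DNA content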
# Conditions: imaging, actives raise or lower the signal
# Method in brief: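 Compounds at 0.39–200 uM (0.5% DMSO) for 24 h, then fixed and Hoechst 33342 stained. Cell-cycle analysis of nuclear DNA content by high-content imaging, fitted bidirectionally versus DMSO.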
Structure (SMILES),outcome,AC50
CC/C(=C(\c1ccccc1)c1ccc(OCCN(C)C)cc1)c1ccccc1,inactive,–
C[C@]12CC[C@@H]3c4ccc(O)cc4CC[C@H]3[C@@H]1CC[C@@H]2O,inactive,–
C#C[C@]1(O)CC[C@H]2[C@@H]3CCc4cc(O)ccc4[C@H]3CC[C@@]21C,–,36.8 µM (active)
O=C(c1ccc(OCCN2CCCCC2)cc1)c1c(-c2ccc(O)cc2)sc2cc(O)ccc12,inactive,–

# Experiment: APR_HepG2_NuclearSize_24hr: Apredica 24-hour HepG2 Assay for Nuclear Size (AID 2282907)
# Conditions: high-content imaging, actives raise or lower the signal
# Method in brief: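 HepG2 cells exposed 24 h to compounds at 0.39–200 uM (0.5% DMSO), fixed, Hoechst 33342 stained and imaged at 20x; nuclear diameter measured by automated image analysis, fitted bidirectionally against DMSO controls.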
row,Structure (SMILES),outcome
1,CC/C(=C(\c1ccccc1)c1ccc(OCCN(C)C)cc1)c1ccccc1,inactive
2,C[C@]12CC[C@@H]3c4ccc(O)cc4CC[C@H]3[C@@H]1CC[C@@H]2O,inactive
3,C#C[C@]1(O)CC[C@H]2[C@@H]3CCc4cc(O)ccc4[C@H]3CC[C@@]21C,inactive
4,O=C(c1ccc(OCCN2CCCCC2)cc1)c1c(-c2ccc(O)cc2)sc2cc(O)ccc12,inactive

# Experiment: APR_HepG2_CellLoss_24hr: Apredica 24-hour HepG2 Assay for Cell Loss (AID 2282908);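 on AC50: fit in both directions so a hit may be cell loss or gain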
# Conditions: high-content imaging
# Method in brief: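 HepG2 cells exposed 24 hr to 0.39–200 uM compound in duplicate at 0.5% v/v final DMSO. Cells fixed in 3.7% formaldehyde and Hoechst 33342-stained. Cell number came from nuclear imaging at 20x. Bidirectional fit versus DMSO.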
Structure (SMILES),AC50,outcome
CC/C(=C(\c1ccccc1)c1ccc(OCCN(C)C)cc1)c1ccccc1,14.5 µM (active) and 17.8 µM (active),–
C[C@]12CC[C@@H]3c4ccc(O)cc4CC[C@H]3[C@@H]1CC[C@@H]2O,18.7 µM (active),–
C#C[C@]1(O)CC[C@H]2[C@@H]3CCc4cc(O)ccc4[C@H]3CC[C@@]21C,24.3 µM (active),–
O=C(c1ccc(OCCN2CCCCC2)cc1)c1c(-c2ccc(O)cc2)sc2cc(O)ccc12,–,inactive

# Experiment: APR_HepG2_MicrotubuleCSK_24hr: Apredica 24-hour HepG2 Assay for Microtubule CSK Stabilty (AID 2282909)
# Conditions: HepG2 microtubule cytoskeleton imaging, actives raise or lower the signal
# Method: APR_HepG2_24hr is a cell-based, multiplexed-readout assay that uses HepG2, a human liver cell line, with measurements taken at 24 hours after chemical dosing in a 384-well plate.APR_HepG2_MicrotubuleCSK_24hr is one of 10 assay component(s) measured or calculated from the APR_HepG2_24hr assay. It is designed to make measurements of protein conformation, a form of conformation reporter, as detected with fluorescence intensity signals by HCS Fluorescent Imaging technology.Data from the assay component APR_HepG2_MicrotubuleCSK_24hr was analyzed into 1 assay endpoint. This assay endpoint, APR_HepG2_MicrotubuleCSK_24hr, was analyzed with bidirectional fitting relative to DMSO as the negative control and baseline of activity. Using a type of conformation reporter, measures of protein for gain or loss-of-signal activity can be used to understand the signaling at the cellular-level. Furthermore, this assay endpoint can be referred to as a primary readout, because this assay has produced multiple assay endpoints where this one serves a signaling function. To generalize the intended target to other relatable targets, this assay endpoint is annotated to the cell morphology intended target family, where the subfamily is cell conformation.
# Cells were treated with dimethyl sulfoxide (DMSO) as a solvent control at a final concentration of 0.5% v/v or with compounds in DMSO with a resulting final DMSO concentration of 0.5% v/v. Compound treatment was done at concentrations of 0.39, 0.78, 1.56, 3.12, 6.24, 12.5, 25, 50, 100, and 200 uM in duplicate on each plate. Cells were treated with compounds for 1, 24, or 72 hr. Carbonyl […] m-chloro-phenylhydrazone (CCCP) and taxol were used as positive controls for mitochondrial function and cytoskeletal stability, respectively; DMSO served as the negative control for this experiment. Cells were fixed by the direct addition of 50 uL formaldehyde in Hank's Balanced Salt Solution (HBSS) to a final concentration of 3.7%. After incubation in the fixation medium for 30 min at room temperature (293-298 K), cells were rinsed twice with HBSS and treated with cell permeabilization buffer (16 uL of 0.5% Triton X-100) for 10 min at room temperature (293-298 K) before labeling. For mitochondrial membrane potential and mitochondrial measurements, pre-fixed cells were incubated with 50 uL of MitoTracker Red CMXRos (Invitrogen) at a concentration of 250 nM for 30 min before fixation. In the remaining cases, post-fixed cells were labeled by incubation with a multiplexed mixture of primary antibodies in HBSS for 60 min at room temperature (293-298 K) to detect immunoreactivity of c-Jun (1:500), phospho-histone H3 (1:100), phospho-histone H2A.x (1:200), p53 (1:400), alpha-tubulin (1:200) and Hoechst 33342 (2 ug/mL). […]
Structure (SMILES),AC50,outcome
CC/C(=C(\c1ccccc1)c1ccc(OCCN(C)C)cc1)c1ccccc1,35.4 µM (active) and 44.5 µM (active),–
C[C@]12CC[C@@H]3c4ccc(O)cc4CC[C@H]3[C@@H]1CC[C@@H]2O,32.4 µM (active),–
C#C[C@]1(O)CC[C@H]2[C@@H]3CCc4cc(O)ccc4[C@H]3CC[C@@]21C,–,inactive
O=C(c1ccc(OCCN2CCCCC2)cc1)c1c(-c2ccc(O)cc2)sc2cc(O)ccc12,–,inactive

# Experiment: APR_HepG2_MitoticArrest_24hr: Apredica 24-hour HepG2 Assay for Mitotic Arrest (AID 2282910)
# Conditions: high-content imaging, actives raise or lower the signal
# Method in brief: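 Compounds are dosed onto HepG2 cells across ten concentrations up to 200 uM for 24 hr. Cells are then fixed in 3.7% formaldehyde, permeabilised, and labelled for phospho-histone H3 and nuclei; images are scored by cell cycle analysis and fitted bidirectionally relative to DMSO.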
Structure (SMILES),AC50,outcome
CC/C(=C(\c1ccccc1)c1ccc(OCCN(C)C)cc1)c1ccccc1,7.3 µM (active) and 6.94 µM (active),–
C[C@]12CC[C@@H]3c4ccc(O)cc4CC[C@H]3[C@@H]1CC[C@@H]2O,22.6 µM (active),–
C#C[C@]1(O)CC[C@H]2[C@@H]3CCc4cc(O)ccc4[C@H]3CC[C@@]21C,10.9 µM (active),–
O=C(c1ccc(OCCN2CCCCC2)cc1)c1c(-c2ccc(O)cc2)sc2cc(O)ccc12,–,inactive

# Experiment: APR_HepG2_MitoMembPot_24hr: Apredica 24-hour HepG2 Assay for Mitochondrial Membrane Potential (AID 2282911)
# Conditions: imaging, actives raise or lower the signal
# Method in brief: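 Human hepatoma HepG2 cultures received ten compound concentrations up to 200 uM for 24 hr. Membrane-potential dye signal, captured by automated fluorescence microscopy, was scored for gain or loss against DMSO controls.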
Structure (SMILES),AC50,outcome
CC/C(=C(\c1ccccc1)c1ccc(OCCN(C)C)cc1)c1ccccc1,39.2 µM (active) and 24.9 µM (active),–
C[C@]12CC[C@@H]3c4ccc(O)cc4CC[C@H]3[C@@H]1CC[C@@H]2O,–,inactive
C#C[C@]1(O)CC[C@H]2[C@@H]3CCc4cc(O)ccc4[C@H]3CC[C@@]21C,–,inactive
O=C(c1ccc(OCCN2CCCCC2)cc1)c1c(-c2ccc(O)cc2)sc2cc(O)ccc12,–,inactive

# Experiment: APR_HepG2_MitoMass_24hr: Apredica 24-hour HepG2 Assay for Mitochondrial Mass (AID 2282912)
# Conditions: high-content imaging, actives raise or lower the signal
# Method in brief: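 HepG2 cells exposed 24 hr to 0.39–200 uM compound, 0.5% v/v DMSO, in duplicate. Stained before fixation with 250 nM MitoTracker Red CMXRos for 30 min, then imaged at 20x with Hoechst nuclei. Fitted in both directions against DMSO.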
Structure (SMILES),AC50,outcome
CC/C(=C(\c1ccccc1)c1ccc(OCCN(C)C)cc1)c1ccccc1,6.38 µM (active) and 7.4 µM (active),–
C[C@]12CC[C@@H]3c4ccc(O)cc4CC[C@H]3[C@@H]1CC[C@@H]2O,–,inactive
C#C[C@]1(O)CC[C@H]2[C@@H]3CCc4cc(O)ccc4[C@H]3CC[C@@]21C,–,inactive
O=C(c1ccc(OCCN2CCCCC2)cc1)c1c(-c2ccc(O)cc2)sc2cc(O)ccc12,–,inactive

# — PubChem BioAssay (EPA / NIEHS)
